The source made the active and inactive calls. Unless noted, the rule behind the calls is not given here.
Assays:
[1] = compound effects on lung adenocarcinoma cell viability – A549, calcein-AM fluorescence, 48 h, basal, profiling panel (AID 1162); details: higher = more signal; note: test concentration not given here
[2] = compound effects on differentiated 3T3-L1 adipocyte viability – cell-based, 3T3-L1 adipocytes, calcein-AM fluorescence, 48 h, basal, profiling panel (AID 1163); details: 3T3-L1 adipocytes viability, higher = more signal; note: test concentration not given here
[3] = compound effects on hepatocellular carcinoma cell viability – HepG2, calcein-AM fluorescence, 48 h, basal, profiling panel (AID 1164); details: higher = more signal; note: test concentration not given here
[4] = compound effects on multiple myeloma cell viability – MM1S, calcein-AM fluorescence, 48 h, basal, profiling panel (AID 1165); details: higher = more signal;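 note: viability of MM1S multiple myeloma cells under basal unstimulated conditions; test concentration not given here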
[5] = calcein-AM signal in unstimulated myeloma cells – cell-based, calcein-AM fluorescence, 48 h, PK04 Diversity Set, profiling panel (AID 1166); details: RPMI8226 myeloma viability, higher = more signal;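 note: cells grown under basal conditions without added stimulus; test concentration not given here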
[6] = JC-1 mitochondrial signal, unstimulated HepG2 cells – cell-based, JC-1 fluorescence, 24 h, 100 nL compound, profiling panel (AID 1167); details: HepG2 mitochondrial potential, higher = more signal; note: test concentration not given here
[7] = JC-1 mitochondrial signal, unstimulated adipocytes – cell-based, JC-1 fluorescence, 3T3-L1 adipocytes, 24 h, 100 nL compound, profiling panel (AID 1168); details: JC-1 mitochondrial fluorescence, higher = more signal, called active from +8 up or from −8 down; note: test concentration not given here
[8] = JC-1 mitochondrial signal, unstimulated myeloma cells – cell-based, JC-1 fluorescence, RPMI8226, 24 h, 100 nL compound, profiling panel (AID 1169); details: JC-1 mitochondrial potential fluorescence, higher = more signal; note: test concentration not given here
[9] = JC-1 mitochondrial signal, unstimulated MM1S myeloma – cell-based, JC-1 fluorescence, 24 h, 100 nL compound, profiling panel (AID 1170); details: MM1S mitochondrial potential, higher = more signal; note: test concentration not given here
[10] = resazurin metabolic signal in A549 cells – cell-based, resazurin fluorescence, 24 h, PK04 Diversity Set, profiling panel (AID 1171); details: A549 viability, higher = more signal, called active from +8 up or from −8 down; note: test concentration not given here
[11] = resazurin metabolic signal in HepG2 cells – cell-based, resazurin fluorescence, 24 h, PK04 Diversity Set, profiling panel (AID 1172); details: HepG2 viability, higher = more signal; note: test concentration not given here
[12] = budding yeast growth changes without added modifier – OD600, strain BY4716, 24 h, basal condition, primary screen (AID 1173); details: S. cerevisiae BY4716 growth, OD600, 24 h; higher = more signal, called active from +8 up or from −8 down
[13] = viability profiling in MM1S myeloma cells – cell-based, resazurin fluorescence, basal, 24 h, PK04 Diversity Set, profiling panel (AID 1174); details: higher = more signal, called active from +8 up or from −8 down; note: test concentration not given here
[14] = biological target: Dihydroorotate dehydrogenase (quinone), mitochondrial (Plasmodium falciparum (isolate 3D7)) (UniProt Q08210); test: inhibition of P. falciparum DHODH – biochemical, C-terminal His tag, absorbance 600 nm, primary screen (AID 1175); details: PfDHODH enzyme, DCIP absorbance 600 nm; higher = more signal, called active from +8 up or from −8 down;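 note: recombinant parasite enzyme with a five histidine tag at its C terminus; test concentration not given here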
Chain of Dihydroorotate dehydrogenase (quinone), mitochondrial (Plasmodium falciparum (isolate 3D7)) (Q08210 whole entry, looked up): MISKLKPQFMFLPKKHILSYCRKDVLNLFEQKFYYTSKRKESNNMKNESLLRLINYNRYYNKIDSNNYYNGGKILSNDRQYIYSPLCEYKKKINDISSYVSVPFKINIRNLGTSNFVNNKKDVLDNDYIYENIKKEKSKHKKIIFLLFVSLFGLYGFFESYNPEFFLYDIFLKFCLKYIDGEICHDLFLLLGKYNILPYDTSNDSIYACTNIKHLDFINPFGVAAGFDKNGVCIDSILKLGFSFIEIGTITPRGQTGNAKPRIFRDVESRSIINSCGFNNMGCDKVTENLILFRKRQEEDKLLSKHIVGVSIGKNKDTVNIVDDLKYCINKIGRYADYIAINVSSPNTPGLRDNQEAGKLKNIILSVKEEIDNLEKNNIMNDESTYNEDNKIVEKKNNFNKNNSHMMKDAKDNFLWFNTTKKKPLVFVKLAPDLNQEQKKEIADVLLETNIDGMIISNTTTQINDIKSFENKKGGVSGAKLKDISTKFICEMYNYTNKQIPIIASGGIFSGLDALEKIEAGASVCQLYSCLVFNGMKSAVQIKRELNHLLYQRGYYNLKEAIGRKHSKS

[15] = inhibition of PAO1 biofilm formation – strain PAO1, LB-PBS medium, absorbance 600 nm, primary screen (AID 1176); note: test concentration not given here; details: P. aeruginosa PAO1 growth/biofilm, A600, 12 h; higher = more signal
[16] = growth modulation of vineyard yeast isolate – strain RM11-1a, OD600, basal, 24 h, primary screen (AID 1177);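 note: cultures grown under basal conditions with no added stressor; test concentration not given here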; details: S. cerevisiae RM11-1a growth, OD600, 24 h; higher = more signal, called active from +8 up or from −8 down
[17] = growth of efflux-deficient E. coli DRC39 – strain DRC39, OD650, 24 h, E. coli filamentation inducers, primary screen (AID 1178);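 note: growth measured as culture turbidity by optical density at 650 nm; test concentration not given here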; details: E. coli DRC39 acrAB, higher = more signal, called active from +8 up or from −8 down
[18] = growth of efflux-deficient E. coli DRC39 – strain DRC39, OD650, 48 h, E. coli filamentation inducers, primary screen (AID 1179);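 note: screen aims at cell division blockers that make cells filament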; details: E. coli DRC39 delta-acrAB growth, higher = more signal, called active from +8 up or from −8 down
[19] = viability profiling in RPMI8226 myeloma cells – cell-based, resazurin fluorescence, basal, 24 h, PK04 Diversity Set, profiling panel (AID 1180); details: higher = more signal;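 note: RPMI8826 multiple myeloma cell line at 5000 cells per well; test concentration not given here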
[20] = biological target: E3 ubiquitin-protein ligase XIAP (Homo sapiens) (UniProt P98170); test: small molecules binding XIAP protein – biophysical, small-molecule microarray, fluorescence 635 nm, primary screen (AID 1181); details: higher = more signal;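 note: score merges 667 nm emission and signal to noise over triplicate slides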
Chain of E3 ubiquitin-protein ligase XIAP (Homo sapiens) (P98170 whole entry, looked up): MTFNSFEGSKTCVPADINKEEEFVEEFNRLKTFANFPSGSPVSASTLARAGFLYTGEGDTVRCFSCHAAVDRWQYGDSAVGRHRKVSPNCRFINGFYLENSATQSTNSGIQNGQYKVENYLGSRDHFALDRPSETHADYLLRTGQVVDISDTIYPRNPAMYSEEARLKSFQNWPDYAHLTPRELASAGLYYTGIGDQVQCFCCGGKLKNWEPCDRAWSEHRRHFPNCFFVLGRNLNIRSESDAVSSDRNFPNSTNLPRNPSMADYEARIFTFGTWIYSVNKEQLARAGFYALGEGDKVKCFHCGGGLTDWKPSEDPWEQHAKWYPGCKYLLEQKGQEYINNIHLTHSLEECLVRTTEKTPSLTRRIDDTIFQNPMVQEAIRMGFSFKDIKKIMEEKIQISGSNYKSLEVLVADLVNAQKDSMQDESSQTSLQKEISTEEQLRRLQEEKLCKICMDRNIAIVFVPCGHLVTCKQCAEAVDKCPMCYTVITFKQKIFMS

SMILES | z-score [1] | z-score [2] | z-score [3] | z-score [4] | z-score [5] | z-score [6] | z-score [7] | z-score [8] | z-score [9] | z-score [10] | z-score [11] | z-score [12] | z-score [13] | composite z-score [14] | z-score [15] | z-score [16] | z-score [17] | z-score [18] | z-score [19] | composite z-score [20]
NC(=O)[C@H]1[C@@H]2C(=O)O[C@@H](c3ccccc3)[C@@H](c3ccccc3)N2[C@@H](c2ccc(O)cc2)[C@]12C(=O)Nc1ccc(C#CC3=CCCCC3)cc12 | -1.8 | 0.741 | -3.91 | -3.33 | -4.54 | -3.68 | -2.09 (inactive) | -1.16 | -1.32 | -0.3 (inactive) | -0.111 | 0.137 (inactive) | -2.5 (inactive) | -0.146 (inactive) | -0.144 (inactive) | 1.76 (inactive) | -0.466 (inactive) | -0.51 (inactive) | -4.76 | -0.0773
CC(C)C[C@@H]1NC(=O)[C@@]23C(=O)N[C@@H](Cc4ccccc4)C2[C@H](C)[C@@]2(C)O[C@H]2C3/C=C/C/C=C\CNC(=O)[C@@H](C)NC1=O (stereo not given in full) | -0.366 | 0.718 | -0.0346 | 0.761 | -1.12 | 0.991 | 0.625 (inactive) | 0.207 | -0.342 | 1.16 (inactive) | 0.833 | -0.68 (inactive) | 1.33 (inactive) | -0.401 (inactive) | -0.131 (inactive) | -1.08 (inactive) | 1.65 (inactive) | 0.209 (inactive) | 1.01 | -0.116
NC(=O)N1C(=O)C2C(C1=O)C1C=C(CCCO)C2C(C2CC2)N1Cc1cccc(OC(F)(F)F)c1 (stereo not given) | -0.307 | 0.0635 | 0.801 | -2.82 | 0.0097 | -0.348 | 0.418 (inactive) | 0.191 | 0.645 | -0.334 (inactive) | -0.807 | -1.33 (inactive) | -0.217 (inactive) | -1.26 (inactive) | -0.0585 (inactive) | -0.0011 (inactive) | -0.149 (inactive) | -0.508 (inactive) | -0.762 | 0.312
COCCOC(=O)N1C(=O)[C@@]2(c3cc(C#CCNC(N)=O)ccc31)[C@H](c1ccc(OCCO)cc1)N1[C@H](c3ccccc3)[C@H](c3ccccc3)OC(=O)[C@H]1[C@@H]2C(N)=O | 0.586 | -0.0118 | 0.334 | -1.24 | -0.668 | -1.7 | 0.407 (inactive) | -0.185 | -0.604 | 0.266 (inactive) | -0.373 | 1.19 (inactive) | 0.421 (inactive) | -0.0174 (inactive) | 0.858 (inactive) | 2.4 (inactive) | 0.146 (inactive) | 0.384 (inactive) | 0.637 | -0.0414
C=C[C@@H](OC)[C@H](OC(=O)Nc1ccc(SC)cc1)c1ccc(OCCO)cc1 | -0.568 | 0.222 | -0.587 | -2.08 | -1.56 | -2.68 | 0.286 (inactive) | -0.151 | -0.333 | -0.285 (inactive) | -0.8 | -0.88 (inactive) | -0.415 (inactive) | -0.915 (inactive) | 0.838 (inactive) | 0.884 (inactive) | -0.967 (inactive) | -1.5 (inactive) | -0.306 | -0.0918
CN1C(=O)[C@@]2(Cc3ccccc3)N=C(c3ccc(OCCCO)cc3)O[C@H]2c2ccccc21 | -1.11 | -0.597 | -1.61 | -2.71 | -4.45 | 0.384 | 1.69 (inactive) | -1.26 | -1.89 | -0.788 (inactive) | -0.286 | -6.2 (inactive) | -2.4 (inactive) | 0.271 (inactive) | 1.14 (inactive) | 0.202 (inactive) | 0.432 (inactive) | 0.514 (inactive) | -1.99 | 0.283
COCCOC(=O)N1C(=O)[C@@]2(c3ccccc31)[C@H](c1ccccc1OCCO)N1[C@H](c3ccccc3)[C@H](c3ccccc3)OC(=O)[C@H]1[C@@H]2C(N)=O | -1.59 | 0.61 | -1.85 | -3.32 | -4.57 | -0.88 | -0.27 (inactive) | -1.15 | -1.21 | -1.78 (inactive) | -0.704 | 1.82 (inactive) | -2.78 (inactive) | 0.565 (inactive) | 2.07 (inactive) | 1.98 (inactive) | 0.322 (inactive) | -0.528 (inactive) | -4.57 | -0.288
COc1ccc([Si](C)(C)[C@H]2[C@H](CC(=O)N3CCC[C@H]3CO)O[C@@]3(C(=O)N(Cc4ccc(N5CCC5=O)cc4)c4ccccc43)[C@@H]2C)cc1 | -0.428 | 0.303 | -0.784 | -2.65 | -3.76 | 1.26 | 0.198 (inactive) | -1.09 | 0.309 | -0.737 (inactive) | -1.39 | -0.942 (inactive) | -1.7 (inactive) | -5.46 (inactive) | 1 (inactive) | 0.194 (inactive) | -1.17 (inactive) | -1.29 (inactive) | -0.944 | -0.0339
C[C@@H]1ON(c2ccc(I)cc2)[C@H](c2ccc(OC(=O)OC(C)(C)C)cc2)[C@H]1C(=O)N1C(=O)OC[C@H]1Cc1ccccc1 | 0.0132 | 1.06 | 1.61 | -0.234 | 0.351 | 0.144 | 0.498 (inactive) | -0.366 | -1.81 | 1.33 (inactive) | 1.14 | -1.24 (inactive) | 1.6 (inactive) | -0.571 (inactive) | 0.294 (inactive) | 0.61 (inactive) | 1.81 (inactive) | 1.2 (inactive) | 1.87 | -0.0448

— PubChem BioAssay
